Assay results: PubChem BioAssay AID652048 (National Center for Advancing Translational Sciences (NCATS), 2013)
Where “and” joins values, the source holds several entries; their conditions need not be identical. Equal entries are not always repeated. Screen size: about 410,000 compounds; about 2,400 (0.59%) were called active. Only a selection was taken, and actives are over-represented in it overall. A number with no mark means an inactive call. Rule as the data show it: active = max activation above about 30%; inactive = the rest. Where a SMILES comes first, the peptide text is derived from it. Bridges are numbered along the chain shown (N, C = ends). [ ]: non-standard residue; d: D form. The star is where a group is joined. X1 = CC[C@H](C)CCCCC(=O)*; Dab = NCC[C@H](N)C(=O)O

target: D(3) dopamine receptor (Homo sapiens) (UniProt P35462); assay: qHTS of D3 Dopamine Receptor Agonist: qHTS; conditions: D3R DiscoveRx beta-arrestin cells, luminescence, 90 min; hits give high values; also: 0% is about no effect
Sequence (P35462 whole entry, looked up): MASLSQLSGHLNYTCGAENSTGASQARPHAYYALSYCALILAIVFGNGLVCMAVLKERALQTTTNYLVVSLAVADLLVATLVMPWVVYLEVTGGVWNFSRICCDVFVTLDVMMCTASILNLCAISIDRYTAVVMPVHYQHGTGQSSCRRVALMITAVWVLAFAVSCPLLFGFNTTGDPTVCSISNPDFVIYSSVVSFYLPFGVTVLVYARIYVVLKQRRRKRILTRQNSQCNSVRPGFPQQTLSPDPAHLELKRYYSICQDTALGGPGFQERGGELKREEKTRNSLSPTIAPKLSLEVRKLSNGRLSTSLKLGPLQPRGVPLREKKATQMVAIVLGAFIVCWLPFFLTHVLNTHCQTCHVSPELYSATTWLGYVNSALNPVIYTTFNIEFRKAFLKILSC
In short: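 Agonist mode: compounds and dopamine controls were applied to plated cells for 90 min at 37 degrees C after an overnight attachment at 1500 cells/well. Luminescent read-out followed 30 - 60 minutes at room temperature with DiscoveRx detection reagent.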

SMILES	max activation
CS(=O)(=O)NC(=O)CCC/C=C\C[C@H]1C(=O)C[C@@H](O)[C@@H]1/C=C/[C@H](O)COc1ccccc1	-14.2%
CCC(=O)N1CCC(C(N)=O)(N2CCCCC2)CC1	1.17%
Cc1nn2c(=O)cc(COC(=O)CNC(=O)c3ccc(F)cc3)nc2s1	-2.47%
COC(=O)c1ccccc1NC(=O)Cn1c(=O)n(-c2cccc(C(F)(F)F)c2)c(=O)c2c(C)c(C)sc21	-14.9%
Cc1cnc(CN(C)C(=O)CC2C(=O)NCCN2Cc2cccc(F)c2F)[nH]1 (stereo not drawn)	4.65%
Cc1nnc(NC(=O)CSc2nc3c([nH]c4ccccc43)c(=O)n2-c2cccc(Cl)c2)s1	16.6%
O=C(Cn1nnc(-c2ccccc2)n1)N/N=C/c1ccc(-c2ccc(Cl)cc2)o1	34.9% (active)
Cc1ccc(CNC(=O)Cc2cn(C)c3ccccc23)cc1	-3.47%
COc1cc(CNCCSc2nnnn2C)ccc1OCc1ccc(Cl)cc1Cl	-19%
Cc1oc2ncnc(N3CCCCC3)c2c1C(=O)N1CCN(c2cccc(Cl)c2)CC1	-5.06%
CCc1ccc(C(=O)NC(=S)Nc2ccccc2N2CCOCC2)cc1	-1.31%
O=C(CCC1N=C2c3ccccc3N=C(SCc3ccccc3F)N2C1=O)NCCc1ccccc1 (stereo not drawn)	5.62%
CC(=O)O[C@]1(C(C)=O)CC[C@H]2[C@@H]3CCC4=CC(=O)CC[C@]4(C)[C@@]3(F)[C@@H](O)C[C@@]21C	9.73%
COc1cccc(C(=O)N(Cc2cccc(Cl)c2)Cc2ccco2)c1	-11.4%
C/C(CC(=O)NCc1ccc(Cl)cc1)=N\NC(=O)COc1ccc(C)cc1Br	-14.3%
CC[C@H](C)CCCCC(=O)N[C@@H](CCN)C(=O)N[C@H](C(=O)N[C@@H](CCN)C(=O)N[C@H]1CCNC(=O)[C@@H]([C@H](C)O)NC(=O)[C@H](CCN)NC(=O)[C@H](CCN)NC(=O)[C@H](CC(C)C)NC(=O)[C@@H](CC(C)C)NC(=O)[C@H](CCN)NC1=O)[C@@H](C)O (X1-[Dab]T[Dab][Dab][Dab][dL]L[Dab][Dab][dT]; lactam 4-C)	-1.99%
CC(C)(C)OC(=O)N1CCC(c2c(C(=O)N3CCN(c4cccc(Cl)c4)CC3)cnn2-c2cccc(Cl)c2)CC1	-9.63%
Cc1cccc(CNC(=O)c2cnc3sc(N4CCCCC4)nn3c2=O)c1	6.54%
CC[C@H](C)CCCCC(=O)N[C@@H](CCN)C(=O)N[C@H](C(=O)N[C@@H](CCN)C(=O)N[C@H]1CCNC(=O)[C@H]([C@@H](C)O)NC(=O)[C@H](CCN)NC(=O)[C@H](CCN)NC(=O)[C@H](CC(C)C)NC(=O)[C@@H](CC(C)C)NC(=O)[C@H](CCN)NC1=O)[C@@H](C)O (X1-[Dab]T[Dab][Dab][Dab][dL]L[Dab][Dab]T; lactam 4-C)	0.26%
Oc1ccccc1-c1nc2ccc(Cl)cn2c1Nc1ccc2c(c1)OCCO2	-2.82%
COc1ccc(S(=O)(=O)NCc2cccn2Cc2cccc(C)c2)cc1Cl	-14.5%
COc1ccccc1CNS(=O)(=O)c1ccc2c(c1)NC(=O)CS2	5.98%
CCCc1ccc(-c2c(C)sc(NC(=O)c3ccnn3C)c2C#N)cc1	57.1% (active)
CCCN(CCC)CCNC(=O)Cn1cnc2sc(C)c(S(=O)(=O)N3CCC(C)CC3)c2c1=O	-7.98%
O=C(CSc1nccn1-c1ccc(F)cc1)Nc1cccc2ccccc12	7.68%
CCOC(=O)c1c(NC(=O)/C=C/c2ccc(OC)cc2)sc2c1CCC(C)C2 (stereo not drawn)	59.2% (active)

SMILES	max activation
COc1cccc(CNC(=O)CN2C(=O)CCc3cc(S(=O)(=O)N4CCOCC4)ccc32)c1	7.79%
Cc1ccc(-c2nn(-c3ccccc3)cc2/C=C/C(=O)Nc2cccc(S(N)(=O)=O)c2)cc1	38.3% (active)
COc1cc2c(cc1OC)[C@@H](Cc1cc(OC)c(OC)c(OC)c1)[N+](C)(CCCOC(=O)CC/C=C/CCC(=O)OCCC[N+]1(C)CCc3cc(OC)c(OC)cc3[C@H]1Cc1cc(OC)c(OC)c(OC)c1)CC2 (stereo partly drawn)	4.34% and 3.72%
Nc1nc(/C(=C/CC(=O)O)C(=O)N[C@@H]2C(=O)N3C(C(=O)O)=CCS[C@H]23)cs1	4.45%
CCOC(=O)c1sc(NC(=O)/C=C/c2ccc(C(C)C)cc2)c(C(=O)OCC)c1C	-9.68%
C/C(=N\NC(=O)CNc1cccc2ccccc12)c1ccc(Br)s1	30.4% (active)
Cc1cccc(NC(=O)N2CCC(CN3CCc4ccccc4C3)CC2)c1C	-18.9%
Cc1ccc(C)c(N2CCN(C(=O)CCc3c(C)nc4c(c3C)c(=O)n(C)c(=O)n4C)CC2)c1	1.37%
NC(=O)C1(N2CCCCC2)CCN(C(=S)Nc2ccc(Cl)cc2)CC1	32.5% (active)
CCOCCc1nn2c(=O)cc(COC(=O)CNC(=O)c3ccc(C(C)(C)C)cc3)nc2s1	6.28%
CCN1CCN(C(=O)c2ccc(CN(c3ccc(C)c(C)c3)S(C)(=O)=O)cc2)CC1	-12.8%
COC(=O)C1CC2=C(CC(C)(C)CC2=O)N(c2ccccc2)C1=O (stereo not drawn)	32.1% (active)
COc1ccc(CCNC(=O)CCCn2c(=O)c3ccccc3n(Cc3ccc(C)cc3)c2=O)cc1OC	-1.49%
Cc1c(OC(C)C(=O)N[C@@H](Cc2ccccc2)C(=O)O)ccc2c3c(c(=O)oc12)CCCC3 (stereo partly drawn)	37.1% (active)
CO/N=C(\C(=O)N[C@@H]1C(=O)N2C(C(=O)O)=C(C[N+]3(C)CCCC3)CS[C@H]12)c1csc(N)n1	2.02%
CCc1ccc(-n2nnc(-c3nc(-c4ccccc4)no3)c2C)cc1	6.45%
O=C(CC[C@H]1O[C@@H](n2ccc(=O)[nH]c2=O)[C@H](O)[C@@H]1O)N[C@H](Cc1ccccc1)C(=O)NCc1ccco1	13.5%
O=C1CC(c2nnc(Cc3ccc(Cl)cc3)o2)CN1c1ccccc1 (stereo not drawn)	10.5%
O=C(CCCCn1c(=O)c2ccccc2n(CC(=O)Nc2cccc(C(F)(F)F)c2)c1=O)NCc1ccc2c(c1)OCO2	6.91%
Cc1cc(/C=C2/SC(=O)N(CC(=O)OC(C)C)C2=O)c(C)n1C	30.2% (active)
CO[C@]1(NC(=O)CSC(F)F)C(=O)N2C(C(=O)O)=C(CSc3nnnn3CCO)CO[C@H]21	4.38%
CCCCn1c(SCC(=O)NCC2CCCO2)nc2ccc(N3CCOCC3)cc2c1=O (stereo not drawn)	33% (active)
CCN(C(=O)c1sc2cc(OC)ccc2c1Cl)c1ccccc1	-6.98%
C=CCSC1=C(C#N)C(c2cc(Br)c(O)c(OC)c2)CC(=O)N1 (stereo not drawn)	9.82%
O=C(c1ccc(Br)o1)N1CCN(CCOc2ccccc2)CC1	54.7% (active)
COc1cccc(Nc2nc3ccccc3c3nncn23)c1	10.1%

SMILES	max activation
Cc1ccc(Cl)cc1N1CCN(C(=O)c2cccn3c(=O)c4cc(Cl)ccc4nc23)CC1	1.63%
COc1cccc(C2=CC(=O)C[C@H](c3ccc(OC)c(OC)c3)C2)c1	-0.655%
CCCCC(NS(=O)(=O)c1ccc(C)cc1)C(=O)Oc1ccc2c3c(c(=O)oc2c1)CCC3 (stereo not drawn)	51.9% (active)
Cn1c(=O)[nH]c(=O)c2c1nc(Br)n2CCCCSc1nc2ccccc2o1	40.9% (active)
CCOC(=O)CSC1=C(C#N)C(c2sccc2C)CC(=O)N1 (stereo not drawn)	31.9% (active)
CCC(=O)N1CCc2cc(S(=O)(=O)NC(C(=O)Nc3ccc(C(C)=O)cc3)C(C)C)ccc21 (stereo not drawn)	-16.2%
CN[C@@H]1[C@H](O[C@H]2[C@H](O[C@H]3[C@H](O)[C@@H](O)[C@H](N=C(N)N)[C@@H](O)[C@@H]3N=C(N)N)O[C@@H](C)[C@]2(O)CO)O[C@@H](CO)[C@H](O)[C@H]1O	4.88%
CCOc1ccc(CNC(=O)c2cc(=O)[nH]c3ccc(S(=O)(=O)N4CCCCC4)cc23)cc1	1.15%
CCOc1ccc(/C=C/C(=O)OCC(=O)c2ccccc2OC)cc1OC	3.52%
C[C@H](NC(=O)c1nc[nH]c1C(=O)N[C@@H](C)C(=O)OC(C)(C)C)C(=O)OC(C)(C)C	-3.39%
CCN1CCN(C(=O)Cn2nc(C)n3c(cc4c(OC)cccc43)c2=O)CC1	75.8% (active)
NC(=O)c1ncn([C@@H]2O[C@H](CN=C3NS(=O)(=O)c4ccccc43)[C@@H](O)[C@H]2O)n1	40.4% (active)
S=c1[nH]nc(-c2cccs2)n1/N=C/c1cn(-c2ccccc2)nc1-c1ccc(Cl)cc1	44.2% (active)
COc1cc2c(cc1CNC[C@H]1O[C@@H](n3cnc(C(N)=O)n3)[C@H](O)[C@@H]1O)OCO2	4.9%
COC(=O)c1ccc(NC(=O)c2cc(S(=O)(=O)N3CCC(C)CC3)cn2C)cc1	-4.24%
O=C1CSc2ccc(S(=O)(=O)NCc3ccccc3)cc2N1	-4.53%
NS(=O)(=O)c1ccc(NC(=O)/C=C/c2ccccc2Cl)cc1	2.71%
O=C1N(Cc2ccccc2)c2ccc(Cl)cc2C1(O)c1c[nH]c2ccccc12 (stereo not drawn)	8.47%
Cc1cccc(C(=O)OCC(=O)Nc2sccc2C(N)=O)c1C	3.92%
COc1ccccc1N1CCN(c2ncnc3onc(-c4ccc(F)cc4)c23)CC1	-8.86%
CCCCSc1ncnc2c1sc1nc(N3CCOCC3)c3c(c12)CCCC3	-9.06%
CC1=C(/C=C/C(C)=C/C=C/C(C)=C/C=C/C=C(C)/C=C/C=C(C)/C=C/C2=C(C)CCCC2(C)C)C(C)(C)CCC1	-12.4%
CCOc1cc(/C=C(\C#N)C(=O)Nc2ccccc2C)ccc1OCc1cc(=O)n2nc(CC)sc2n1	-12.7%
O=C(/C=C/c1cccc(F)c1)NC1CC1	7.01%
O=C(CSc1nc(O)c(Cc2ccccc2)c(=O)[nH]1)Nc1nc2c(s1)CCCC2	3.59%
CCc1ccc(S(=O)(=O)n2ccnc2)cc1	8.12%
